# According to PubChem BioAssay (NCATS):
# Results filed as inconclusive are left out. Active and inactive are the calls of the source. The call rests on the fitted dose curve; in most records, active means well fitted cell-killing curve with a large enough effect; inconclusive means small, poorly fitted or top-dose-only effect, or effect the other way; inactive means no such curve, though single readings can be large or run the other way.
# Experiment: Quantitative High-Throughput drug screen in 47 multiple myeloma cell lines against the NCATS MIPE library collection: KHM11_PLB cell viability assay (AID 1918962); further: nearly all actives have a fitted effect of over 35% in size
# Conditions: KHM11 myeloma cell viability, CellTiter-Glo ATP luminescence, 48 h; series mostly up to 45.8 µM; viability, % of DMSO control: at the top concentration
# Outline: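 We plated 500 myeloma cells per well, pinned in MIPE 4.0 compounds, and incubated for 48 hours at 37C. ATP was then quantified with CellTiter-Glo, with DMSO and media-only wells defining 100% and 0%.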
# Potency means the concentration at half of the fitted maximal effect.
Compound,Potency,"viability, % of DMSO control"
Cc1ccc(NC(=O)C2(c3ccc4c(c3)OC(F)(F)O4)CC2)nc1-c1cccc(C(=O)O)c1,66.2 nM (active),–
COc1ccc(C(=O)CC2(O)C(=O)Nc3c(Cl)ccc(Cl)c32)cc1 (centres undefined),–,82.7% (inactive)
Cc1ccc(-c2ncn(-c3ccc(Nc4nccc(-c5cccc(N6CCOCC6)c5)n4)cc3)n2)cn1,118 nM (active),–
CCCCOc1c(C(=O)c2c(F)cc(C)cc2F)cnc2n[nH]cc12,3720 nM (active),–
CC(=O)c1c(C)c2cnc(Nc3ccc(N4CCNCC4)cn3)nc2n(C2CCCC2)c1=O,23500 nM (active),–
CNC(=O)c1ccc(N2C(=S)N(c3cnc(C#N)c(C(F)(F)F)c3)C(=O)C23CCC3)cc1F,2090 nM (active),–
O=c1[nH]nc(Sc2ncc([N+](=O)[O-])s2)n1-c1ccc2c(c1)OCCO2,2090 nM (active),–
CN(C)CC=CC(=O)Nc1cc2c(Nc3ccc(F)c(Cl)c3)ncnc2cc1O[C@H]1CCOC1,7430 nM (active),–
Cn1c2ccccc2c2c3c(c4c5ccccc5n(CCC#N)c4c21)CNC3=O,833 nM (active),–
CC(NCc1ccc2c(c1)nc(NC(=O)c1ccc(-c3cn[nH]c3)s1)n2CC(C)(C)O)C(C)(C)C (centres undefined),93.5 nM (active),–
C#Cc1cccc(Nc2ncnc3cc(OC)c(OCCCCCCC(=O)NO)cc23)c1,372 nM (active),–
CC1(O)CC(c2nc(-c3ccc4ccc(-c5ccccc5)nc4c3)c3c(N)nccn23)C1 (centres undefined),4180 nM (active),–
CC(=O)OCC(=O)[C@@]1(O)[C@H](C)C[C@H]2[C@@H]3C=C(C)C4=Cc5c(cnn5-c5ccccc5)C[C@]4(C)[C@@H]3[C@@H](O)C[C@@]21C,16600 nM (active),–
CC(C)(C)c1cnc(CSc2cnc(NC(=O)C3CCNCC3)s2)o1,74.3 nM (active),–
CCS(=O)(=O)c1cccc(-c2cc(C(=O)NC3CCN(C)CC3)c(C)c3[nH]c4ncc(C)cc4c23)c1,526 nM (active),–
Cc1ccc(C(=O)Nc2cccc(C(F)(F)F)c2)cc1-c1ccc2nc(NCCN3CCOCC3)ncc2c1,743 nM (active),–
CNC(=O)c1ccccc1Nc1nc(Nc2ccc(N3CCOCC3)cc2OC)ncc1Cl,7430 nM (active),–

Compound,Potency,"viability, % of DMSO control"
OCCCNc1cc(-c2ccnc(Nc3cccc(Cl)c3)n2)ccn1,18.7 nM (active),–
CC(C)c1ccccc1Cc1cc(C(=O)Nc2ccc(S(=O)(=O)c3ccccc3C(C)(C)C)cc2)c(O)c(O)c1O,7430 nM (active),–
Cn1cc(-c2[nH]c3cc(NC(=O)[C@H](N)C4CCCCC4)cc4c3c2C=NNC4=O)cn1,1480 nM (active),–
N#CCNC(=O)c1ccc(-c2ccnc(Nc3ccc(N4CCOCC4)cc3)n2)cc1,4690 nM (active),–
CN1CC[C@@H](c2c(O)cc(O)c3c(=O)cc(-c4ccccc4Cl)oc23)[C@@H](O)C1,23.5 nM (active),–
NC(=O)Nc1cc(-c2cccc(F)c2)sc1C(=O)N[C@H]1CCCNC1,74.3 nM (active),–
CN(C)Cc1c(C(=O)NCCOc2ccc(C(=O)NO)cc2)oc2ccccc12,1870 nM (active),–
Cc1[nH]nc2ccc(-c3cncc(OC[C@@H](N)Cc4ccccc4)c3)cc12,235 nM (active),–
COC(=O)[C@]12CCC(C)(C)C[C@@H]1[C@@H]1C(=O)C=C3[C@@]4(C)C=C(C#N)C(=O)C(C)(C)[C@@H]4CC[C@@]3(C)[C@]1(C)CC2,469 nM (active),–
CC(C)C[C@H](NC(=O)CNC(=O)c1cc(Cl)ccc1Cl)B(O)O,46.9 nM (active),–
O=C(CCCCCCNC(=O)c1cnc(N(c2ccccc2)c2ccccc2)nc1)NO,10500 nM (active),–
CC=C1NC(=O)[C@H]2CSSCCC=C[C@H](CC(=O)N[C@H](C(C)C)C(=O)N2)OC(=O)[C@H](C(C)C)NC1=O,16.6 nM (active),–
CC1=C(CO)C(=O)O[C@@H]([C@@H](C)[C@H]2CC[C@H]3[C@@H]4C[C@H]5O[C@]56[C@@H](O)C=CC(=O)[C@]6(C)[C@@H]4CC[C@]23C)C1,209 nM (active),–
CC(=O)Nc1nc(C)c(-c2ccc(Cl)c(S(=O)(=O)NCCO)c2)s1,935 nM (active),–
O=C(Nc1cc(C(F)(F)F)cc(C(F)(F)F)c1)c1cc(Cl)ccc1O,1480 nM (active),–
O=C(Nc1cn[nH]c1-c1nc2ccc(CN3CCOCC3)cc2[nH]1)NC1CC1,1480 nM (active),–
CNc1nccc(-c2cccnc2Oc2cc(C(=O)Nc3cccc(C(F)(F)F)c3)ccc2C)n1,1050 nM (active),–
